In the library only some 3.4% were active in any assay of this set; here they are far more common.
ANO1 block: TMEM16A chloride channel inhibitors, primary screen, cell-based, HTS; actives 1.2% (n = 310,000); HEK293 TMEM16A/YFP iodide influx fluorescence, ionomycin; normalized B-score (activity score, 25-100; higher = stronger inhibition) at 10 µM;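 active = ratio plate-corrected score three or more library SD toward inhibition, starting fluorescence score within five deviations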;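 note: score derived from kinetic fluorescence span divided by baseline fluorescence per well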
MEKK3 PB1 HTS: modulators of MEKK3-MEK5 PB1 binding, primary screen, biochemical, wildtype MEKK3, multiplex bead flow cytometry, Alexa488-MEK5. Mitogen-activated protein kinase kinase kinase 3 (Homo sapiens), Q99759. bead-based flow cytometry, Alexa488-MEK5 binding to MEKK3; actives lie on both sides; 0 = blocked by unlabeled MEK5, 100 = vehicle. binding response (% of control), % at 10 µM. actives 1.4% (n = 290,000). AID 1529, 2009;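 active = binding response more than 3 SD above or below the average of its plate-row segment, actives on both sides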;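 note: Alexa488 bead fluorescence after subtracting the streptavidin-only scavenger bead signal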
NTR1 agonist: agonists of human NTR1, primary screen, imaging, U2OS cells, beta-arrestin-GFP, high content. Neurotensin receptor type 1 (Homo sapiens), P30989. actives 0.17% (n = 330,000). NTR1-U2OS beta-arrestin-GFP spot imaging, agonist mode. activation, % at 20 µM. AID 493036, 2011;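 active = activation at or above 40% of the spot to cytoplasm intensity ratio, with at least 20 cells analyzed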;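 note: 0% = DMSO without peptide and 100% = 100 nM NTR1 peptide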
MEKK2 WT-MEK5: modulators of MEK5 binding to wildtype MEKK2, primary screen, biochemical, multiplex bead flow cytometry, Alexa488-MEK5. binding response (% of control), % at 10 µM. Alexa488-MEK5 binding to MEKK2 WT; actives lie on both sides. actives 1.1% (n = 290,000). AID 1531, 2009. Mitogen-activated protein kinase kinase kinase 2 (Homo sapiens), Q9Y2U5; in the data active = binding response below about 67% or above about 130%
MEKK2 mut-MEK5: MEK5 binding signal on mutant MEKK2 PB1, primary screen, biochemical, multiplex bead flow cytometry, Alexa488-MEK5; Alexa488-MEK5 binding to MEKK2 mutant; percent response, % at 10 µM; actives 0.35% (n = 290,000); in the data active = percent response above about 24%, passing the limit was not always enough
ANO1 activ: TMEM16A chloride channel activators or potentiators, primary screen, cell-based, HTS | actives 0.3% (n = 340,000) | HEK293 TMEM16A/YFP-H148Q/I152L, iodide quench fluorescence; hits give low values | Anoctamin-1 (Mus musculus), Q8BHY3 | B-score at 10 µM;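 active = fluorescence-ratio B-score plate-corrected deviation score at least 3 library SD below zero, with starting fluorescence score within 5 deviations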;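 note: channel opened by trigger with iodide after compound preincubation; score built on the fluorescence ratio of max minus min over baseline; more negative score means more quench and so TMEM16A activation or potentiation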
TMEM16A reconf: TMEM16A chloride channel inhibitors, confirmation, cell-based, re-confirmation; inhibition, % at 10 µM; actives 39% (n = 2,300); HEK293 TMEM16A/YFP-H148Q, iodide quench fluorescence; ionomycin added to raise cell calcium; shares compounds with ANO1 block;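 active = mean duplicate percent inhibition, scaled so buffer wells are 0 and the reference blocker 100, over three buffer SD above buffer mean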
TMEM16A Ca cntr: calcium mobilization in TMEM16A/YFP HEK293 cells, confirmation, counter-screen for TMEM16A inhibitor project. calcium response (% of ionomycin), % at 10 µM. shares compounds with ANO1 block. actives 2% (n = 2,300). Fluo4 calcium mobilization;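 active = duplicate-averaged calcium signal over 20% of the ionomycin maximum, relative to buffer baseline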;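 note: each well's signal is peak minus trough fluorescence divided by its pre-addition baseline; 0% = buffer wells and 100% = ionomycin wells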
YFP-HEK293 quench: iodide YFP quench changes in parental YFP-HEK293, counter-screen for TMEM16A inhibitor project, cell-based; shares compounds with ANO1 block; ionomycin; YFP ratio F(max-min)/F0 at 10 µM; 2,300 tested, under 10 active;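 active = yellow fluorescent protein signal ratio exceeding the buffer control mean by over 5 SD of those controls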;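 note: ratio is mean of duplicate wells from kinetic YFP trace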
ClC-1 rat inh: ClC-1 chloride channel inhibition, selectivity assay for TMEM16A inhibitor project, cell-based, voltage-dependent ClC-1 | AID 652236, 2013 | shares compounds with ANO1 block | ratio percent, % at 10 µM | 2,300 tested, under 10 active | CHO ClC-1-YFP, iodide influx fluorescence quench; iodide control reads 0, buffer control 100;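 active = duplicate-mean ratio percent above the mean of iodide-only control wells, which defines zero, plus 5 of their SD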;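 note: higher percent means stronger block of ClC-1 iodide influx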
Target sequence (P35524 whole entry, looked up): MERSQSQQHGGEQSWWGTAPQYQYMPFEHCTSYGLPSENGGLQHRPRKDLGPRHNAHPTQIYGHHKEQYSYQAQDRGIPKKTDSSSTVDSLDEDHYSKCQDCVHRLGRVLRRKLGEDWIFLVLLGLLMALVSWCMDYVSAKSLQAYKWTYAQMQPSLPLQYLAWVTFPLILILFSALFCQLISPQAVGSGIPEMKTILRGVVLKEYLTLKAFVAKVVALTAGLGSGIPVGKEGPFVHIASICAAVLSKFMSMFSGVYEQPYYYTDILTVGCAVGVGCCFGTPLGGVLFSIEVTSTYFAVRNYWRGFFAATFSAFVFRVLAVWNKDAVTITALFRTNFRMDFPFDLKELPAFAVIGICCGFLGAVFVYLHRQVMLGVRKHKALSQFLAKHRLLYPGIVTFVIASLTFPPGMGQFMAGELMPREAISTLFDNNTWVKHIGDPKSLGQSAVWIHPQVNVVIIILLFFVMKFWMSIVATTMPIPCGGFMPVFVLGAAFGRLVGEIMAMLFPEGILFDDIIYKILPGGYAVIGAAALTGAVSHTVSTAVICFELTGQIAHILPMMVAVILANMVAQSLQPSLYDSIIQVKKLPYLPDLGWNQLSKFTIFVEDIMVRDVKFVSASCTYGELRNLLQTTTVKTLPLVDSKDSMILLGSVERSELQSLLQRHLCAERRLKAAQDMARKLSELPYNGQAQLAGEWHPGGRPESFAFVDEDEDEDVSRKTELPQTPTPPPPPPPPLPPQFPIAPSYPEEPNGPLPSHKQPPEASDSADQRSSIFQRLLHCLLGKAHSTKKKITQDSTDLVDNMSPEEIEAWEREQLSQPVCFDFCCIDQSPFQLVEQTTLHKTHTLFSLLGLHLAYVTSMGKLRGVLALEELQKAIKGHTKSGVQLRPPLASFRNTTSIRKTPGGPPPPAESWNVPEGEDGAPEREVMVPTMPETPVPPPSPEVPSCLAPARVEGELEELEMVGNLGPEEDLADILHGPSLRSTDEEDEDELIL
An asterisk follows results filed as active; i = inactive; nt = no result given.

SMILES	ANO1 block	MEKK3 PB1 HTS	NTR1 agonist	MEKK2 WT-MEK5	MEKK2 mut-MEK5	ANO1 activ	TMEM16A reconf	TMEM16A Ca cntr	YFP-HEK293 quench	ClC-1 rat inh
Cc1c(C(=O)Nc2ccc(C(F)(F)F)cc2)sc2ncn(CC(=O)N3CCN(c4ccccn4)CC3)c(=O)c12	i	101.0	8.0	101.0	-5.0	i	nt	nt	nt	nt
Cc1ccc(C)c(N/N=C2\CCCNC2=O)c1	i	96.0	-1.3	95.0	-2.0	i	nt	nt	nt	nt
CCc1ccc(C(C)NC(=O)Cn2cnc3c(=O)n(C)c(=O)n(C)c32)cc1 (stereo unspecified)	25*	97.0	0.2	93.0	2.0	i	i	i	-0.879	-2.5
COc1ccc2cc3cc(C(=O)N4CCN(Cc5ccc6c(c5)OCO6)CC4)oc3nc2c1	25*	nt	4.5	nt	nt	i	i	i	-1.11	-4.5
COC(=O)CCCCCN1C(=O)NC(c2ccccc2)C(C(=O)OCc2ccccc2)=C1C (stereo unspecified)	25*	107.0	9.3	93.0	6.0	i	16.0%*	i	-1.14	-14.0
CC(C)CNC1CS(=O)(=O)CC1O (stereo unspecified)	i	89.0	2.0	82.0	-21.0	i	nt	nt	nt	nt
Cc1cccc2cc3c(N)c(C(=O)Nc4ccc(N5CCOCC5)cc4)sc3nc12	i	103.0	7.6	102.0	1.0	i	i	i	-1.09	0.5
Cc1ccc(Cn2ncc3c(N4CCN(Cc5ccc(Cl)cc5)CC4)ncnc32)cc1	25*	nt	11.9	nt	nt	i	17.5%*	i	-1.11	-7.5
Cc1ccc(Nc2nc(N)nc(CSCCO)n2)cc1	i	108.0	-1.3	109.0	3.0	i	nt	nt	nt	nt
Cc1cc(C)cc(-c2nnc(SCC(=O)Nc3cc(C)on3)o2)c1	nt	nt	0.2	nt	nt	i	nt	nt	nt	nt
COc1ccc(NC(=O)CSCC(=O)N(C)Cc2cccc(OC)c2OC)cc1	i	nt	0.7	nt	nt	i	nt	nt	nt	nt
CCC1=NN(C(=O)c2ccccc2O)C(O)(c2ccccc2)C1 (stereo unspecified)	25*	105.0	0.9	105.0	6.0	i	i	i	-0.913	-10.0
CCC1(C(=O)OC)CCc2c(cc(OC)c3ccccc23)C1=O (stereo unspecified)	i	99.0	3.4	93.0	-3.0	i	nt	nt	nt	nt
COc1cccc(NC(=O)C2CCN(Cc3cnn(-c4ccccc4)c3-n3cccc3)CC2)c1	25*	99.0	-0.5	121.0	2.0	i	i	i	-1.38	-9.0
CCOc1ccc(N=C2NC(=O)C(CC(=O)Nc3ccc(OC)cc3)S2)cc1 (stereo unspecified)	i	103.0	-1.5	92.0	1.0	i	nt	nt	nt	nt
CC(C)CN1CCN(Cc2cccc3cccnc23)CC1CCO (stereo unspecified)	i	114.0	-0.6	99.0	-5.0	i	nt	nt	nt	nt
COC(=O)CCc1cccc(CCC(=O)OC)c1	25*	97.0	-2.8	88.0	-12.0	i	i	i	-0.966	-8.5
COc1ccccc1NS(=O)(=O)c1cccc(C(=O)NC2CCN(Cc3ccccc3)CC2)c1	100*	nt	-0.2	nt	nt	i	56.5%*	i	-1.05	-27.0
COc1ccccc1CNC(=O)c1cc(C(=O)CC(C)C)c[nH]1	i	107.0	-0.8	109.0	8.0	i	nt	nt	nt	nt
COc1ccc(-n2c(=S)[nH]c3cc(C(=O)NCc4cccnc4)ccc3c2=O)cc1	i	105.0	-0.9	103.0	-3.0	i	nt	nt	nt	nt
O=S(=O)(NCC(c1ccco1)N1CCc2ccccc2C1)c1ccc(F)cc1 (stereo unspecified)	25*	nt	0.0	nt	nt	i	36.5%*	i	-0.934	-27.5
NC1=NC(=O)S/C1=C\c1ccc(F)cc1	i	110.0	0.4	105.0	-2.0	i	nt	nt	nt	nt
CCCn1c(CN(Cc2ccccc2)Cc2ccccc2)nc2c1c(=O)n(C)c(=O)n2C	100*	101.0	16.2	101.0	5.0	i	18.0%*	i	-0.867	-7.5
N#C/C(=C\c1ccc(O)c(O)c1)S(=O)(=O)c1ccccc1	i	99.0	0.4	98.0	-3.0	i	41.0%*	i	-0.808	4.5
CCC(C)N(C(=O)c1csnn1)C(C(=O)NC(C)(C)C)c1ccccc1 (stereo unspecified)	i	96.0	3.1	104.0	4.0	nt	i	i	-1.24	2.0
SMILES	ANO1 block	MEKK3 PB1 HTS	NTR1 agonist	MEKK2 WT-MEK5	MEKK2 mut-MEK5	ANO1 activ	TMEM16A reconf	TMEM16A Ca cntr	YFP-HEK293 quench	ClC-1 rat inh
Cc1nn(CCCC(=O)NCc2ccco2)c(=O)c2nn(-c3ccccc3)c(C)c12	i	103.0	-0.2	104.0	2.0	i	nt	nt	nt	nt
S=C(NCC1CCCO1)N1CCN(c2nc(-c3ccccc3)cs2)CC1 (stereo unspecified)	25*	98.0	4.3	96.0	-9.0	i	18.5%*	i	-1.41	-2.5
O=[N+]([O-])c1cc([N+](=O)[O-])c(N2CCCCCC2)cc1NCCO	i	98.0	9.0	101.0	2.0	i	nt	nt	nt	nt
C=CC[N+]1(CC=C)CCOCC1	i	100.0	0.5	107.0	2.0	i	nt	nt	nt	nt
O=C(OCc1ccccc1)C1CCCN1C(=O)c1ccccc1[N+](=O)[O-] (stereo unspecified)	i	102.0	1.6	104.0	6.0	i	nt	nt	nt	nt
COc1cc(NS(=O)(=O)c2ccc(C)cc2C)cc(OC)c1OC	100*	99.0	0.2	99.0	1.0	i	28.5%*	i	-0.989	-11.5
COc1ccccc1C(c1nnnn1CCc1ccccc1)N1CCCCCC1 (stereo unspecified)	25*	109.0	5.7	113.0	2.0	i	18.5%*	i	-1.12	-3.0
COC(=O)c1ccccc1NC(=O)CNc1cc(OC)c(OC)cc1C	25*	99.0	1.8	108.0	8.0	i	i	i	-1.11	-14.0

Screens (PubChem BioAssay)
